Assay [1] in a line: small molecules captured by biotinylated probe aFSTL3 – biochemical, small-molecule microarray, fluorescence 635/667, stem cell growth factor project, primary screen (AID 1064).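 Note: measures binding of the biotinylated anti-FSTL3 antibody to printed compounds.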 Particulars: higher = more signal.
A short description of assay [2]: binders from COS7 lysate, DM2A8 probe, primary screen, torsin A project, cell lysate, small-molecule microarray, fluorescence 635/667 (AID 1065). The settings on record: higher = more signal, COS7 lysate expressing mutant human TOR1A.
Assay [3] in a line: small molecules captured by biotinylated probe aFGF2 – biochemical, small-molecule microarray, fluorescence 635/667, stem cell growth factor project, primary screen (AID 1067).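 Note: measures binding of biotinylated aFGF2 protein to printed compounds on slides; z-score merges feature fluorescence and signal-to-noise across triplicate slides.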 Particulars: higher = more signal.
The nature of assay [4]: small molecules captured by biotinylated probe aFGF10 – biochemical, small-molecule microarray, fluorescence 635/667, stem cell growth factor project, primary screen (AID 1071).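 Note: score merges 667 nm spot intensity and signal to noise from triplicate slides.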 Particulars: higher = more signal.
For assay [5], the target named is Neurogenic locus notch homolog protein 2 (Homo sapiens) (UniProt Q04721). Put plainly: small molecules binding Notch2 protein – biochemical, small-molecule microarray, 635 nm fluorescence, stem cell growth factors, primary screen (AID 1073). The settings on record: higher = more signal.
Neurogenic locus notch homolog protein 2 (Homo sapiens), sequence (Q04721 whole entry, looked up, canonical isoform): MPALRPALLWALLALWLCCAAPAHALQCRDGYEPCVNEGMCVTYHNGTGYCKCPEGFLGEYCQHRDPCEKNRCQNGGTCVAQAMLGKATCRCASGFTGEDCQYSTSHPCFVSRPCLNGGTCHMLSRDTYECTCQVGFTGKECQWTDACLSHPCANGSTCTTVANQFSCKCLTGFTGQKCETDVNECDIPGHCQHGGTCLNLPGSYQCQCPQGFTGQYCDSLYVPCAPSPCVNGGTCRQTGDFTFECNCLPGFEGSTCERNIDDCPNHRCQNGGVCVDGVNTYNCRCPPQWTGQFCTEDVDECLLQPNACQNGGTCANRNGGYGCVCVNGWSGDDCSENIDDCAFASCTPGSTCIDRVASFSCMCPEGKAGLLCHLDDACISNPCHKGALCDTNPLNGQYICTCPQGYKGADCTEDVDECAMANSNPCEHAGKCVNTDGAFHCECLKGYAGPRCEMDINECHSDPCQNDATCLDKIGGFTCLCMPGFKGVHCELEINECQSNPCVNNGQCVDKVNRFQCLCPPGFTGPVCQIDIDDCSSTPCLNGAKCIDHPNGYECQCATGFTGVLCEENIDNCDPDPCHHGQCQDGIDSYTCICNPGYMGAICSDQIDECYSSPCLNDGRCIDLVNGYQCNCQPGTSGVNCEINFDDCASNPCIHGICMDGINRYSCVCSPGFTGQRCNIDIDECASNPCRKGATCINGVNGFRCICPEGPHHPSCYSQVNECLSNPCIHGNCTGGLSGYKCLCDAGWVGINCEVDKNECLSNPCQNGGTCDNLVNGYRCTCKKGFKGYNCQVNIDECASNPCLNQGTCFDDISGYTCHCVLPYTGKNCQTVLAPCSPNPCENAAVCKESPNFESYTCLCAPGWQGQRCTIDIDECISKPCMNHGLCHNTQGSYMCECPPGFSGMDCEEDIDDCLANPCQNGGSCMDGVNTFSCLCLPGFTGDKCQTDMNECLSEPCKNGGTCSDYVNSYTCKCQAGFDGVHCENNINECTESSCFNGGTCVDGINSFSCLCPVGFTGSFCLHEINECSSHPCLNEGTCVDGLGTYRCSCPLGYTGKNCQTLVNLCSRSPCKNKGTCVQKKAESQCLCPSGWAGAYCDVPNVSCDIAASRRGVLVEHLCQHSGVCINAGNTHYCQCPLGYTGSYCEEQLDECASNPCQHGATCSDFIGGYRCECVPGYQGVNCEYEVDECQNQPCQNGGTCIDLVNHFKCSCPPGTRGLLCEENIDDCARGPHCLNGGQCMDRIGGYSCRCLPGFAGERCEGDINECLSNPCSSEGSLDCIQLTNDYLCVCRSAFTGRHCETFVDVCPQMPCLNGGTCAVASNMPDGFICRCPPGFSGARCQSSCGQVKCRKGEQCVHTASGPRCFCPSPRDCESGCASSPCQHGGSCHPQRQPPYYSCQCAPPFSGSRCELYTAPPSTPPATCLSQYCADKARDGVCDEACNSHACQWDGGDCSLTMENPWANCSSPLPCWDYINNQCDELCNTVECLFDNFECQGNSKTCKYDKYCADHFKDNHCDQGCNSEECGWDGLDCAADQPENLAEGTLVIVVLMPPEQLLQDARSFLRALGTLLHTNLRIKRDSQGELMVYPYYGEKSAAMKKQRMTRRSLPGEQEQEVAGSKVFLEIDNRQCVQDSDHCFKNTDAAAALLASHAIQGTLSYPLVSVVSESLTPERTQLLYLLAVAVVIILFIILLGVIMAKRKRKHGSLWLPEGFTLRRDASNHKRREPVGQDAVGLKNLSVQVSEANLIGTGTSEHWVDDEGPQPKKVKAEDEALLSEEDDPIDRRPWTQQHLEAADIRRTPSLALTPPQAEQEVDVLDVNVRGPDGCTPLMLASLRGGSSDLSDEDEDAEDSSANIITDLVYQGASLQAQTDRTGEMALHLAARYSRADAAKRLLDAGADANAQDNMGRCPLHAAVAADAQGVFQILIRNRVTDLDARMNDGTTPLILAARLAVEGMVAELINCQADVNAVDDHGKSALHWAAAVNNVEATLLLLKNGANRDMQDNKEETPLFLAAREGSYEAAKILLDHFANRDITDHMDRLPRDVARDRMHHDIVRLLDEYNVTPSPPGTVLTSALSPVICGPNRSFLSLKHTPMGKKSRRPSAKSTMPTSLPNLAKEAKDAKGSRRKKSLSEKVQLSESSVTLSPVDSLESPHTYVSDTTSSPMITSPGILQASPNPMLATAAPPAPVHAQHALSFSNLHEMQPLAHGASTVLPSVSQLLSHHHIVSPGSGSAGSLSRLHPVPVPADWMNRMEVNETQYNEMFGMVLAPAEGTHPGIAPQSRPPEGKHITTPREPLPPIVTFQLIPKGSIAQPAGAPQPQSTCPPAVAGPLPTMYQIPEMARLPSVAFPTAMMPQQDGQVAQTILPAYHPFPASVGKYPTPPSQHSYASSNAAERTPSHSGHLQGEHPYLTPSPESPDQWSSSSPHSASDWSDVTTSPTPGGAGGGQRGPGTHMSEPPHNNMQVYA
In assay [6] the target is Pro-neuregulin-1, membrane-bound isoform (Homo sapiens) (UniProt Q02297). Put plainly: small molecules binding neuregulin-1 protein – biochemical, small-molecule microarray, fluorescence 635/667, psychiatric disease protein project, primary screen (AID 1075).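 Note: score combines 667 nm spot fluorescence with signal to noise.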 The settings on record: NRG1 binding, 635 nm fluorescence, higher = more signal.
Pro-neuregulin-1, membrane-bound isoform (Homo sapiens), sequence (Q02297 whole entry, looked up, the tested form may be a part, canonical isoform): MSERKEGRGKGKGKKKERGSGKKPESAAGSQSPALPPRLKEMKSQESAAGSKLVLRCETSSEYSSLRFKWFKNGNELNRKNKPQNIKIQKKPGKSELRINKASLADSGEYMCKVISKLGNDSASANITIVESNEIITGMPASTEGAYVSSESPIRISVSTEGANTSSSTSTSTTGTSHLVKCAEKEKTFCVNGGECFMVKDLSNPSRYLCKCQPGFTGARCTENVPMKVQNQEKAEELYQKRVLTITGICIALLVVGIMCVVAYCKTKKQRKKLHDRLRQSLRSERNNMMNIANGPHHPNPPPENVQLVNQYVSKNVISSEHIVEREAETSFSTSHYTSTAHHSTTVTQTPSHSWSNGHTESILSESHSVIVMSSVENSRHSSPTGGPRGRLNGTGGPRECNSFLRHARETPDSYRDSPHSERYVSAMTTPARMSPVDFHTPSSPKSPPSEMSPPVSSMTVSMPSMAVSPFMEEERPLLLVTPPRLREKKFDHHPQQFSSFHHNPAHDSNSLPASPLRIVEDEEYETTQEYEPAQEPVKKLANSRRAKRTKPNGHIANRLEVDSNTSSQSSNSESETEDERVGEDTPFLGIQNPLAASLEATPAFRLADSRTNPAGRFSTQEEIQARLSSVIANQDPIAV
Assay [7] deals with Neuregulin-1 EGF-like domain. Put plainly: small molecules binding NRG1 EGF domain – biochemical, small-molecule microarray, 635 nm fluorescence, primary screen (AID 1081).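 Note: binding of the protein to compounds printed on small-molecule microarray slides.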 The settings on record: higher = more signal.
Assay [8] in a line: FRG1 expression reporter modulators in myotubes – cell-based, C2C12 myotubes, firefly/Renilla luciferase, luminescence, FRG1 inhibition for FSHD, primary screen (AID 1084). The settings on record: FRG1 promoter luciferase, higher = more signal, called active from +8 up or from −8 down.
The nature of assay [9]: small molecules captured by biotinylated probe aFST – biochemical, small-molecule microarray, fluorescence 635/667, stem cell growth factor project, primary screen (AID 1086).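 Note: score merges 667 nm fluorescence with signal-to-noise of each printed compound spot.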 The settings on record: higher = more signal.
Assay [10] is described as follows: binders of probe aHhip on microarray, primary screen, stem cell growth factor project, biochemical, small-molecule microarray, fluorescence 635/667 (AID 1087).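 Note: score merges spot fluorescence at 667nm with spot signal to noise ratio.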 The settings on record: higher = more signal.

Here are results for 21 compounds from PubChem BioAssay.

Activity calls are given as the source filed them.

Regarding `COC(=O)[C@@]1(Cc2ccc(OC)cc2)[C@H]2c3cc(C(=O)N4CCCC4)n(CCc4c[nH]c5ccc(OC)cc45)c3C[C@H]2CN1C(=O)c1ccccc1`, the composite z-score in assay [1] amounted to 1.49; in [2], 1.14; in assay [3], 0.204; in [4] it was 0.686; in [5], 1.74; in assay [6], 0.898. Moreover, the figures for the composite z-score in [7], in assay [9] and in assay [10] were 1.16, 1.55 and -0.161, respectively. The z-score in [8] was 0.49 (inactive).
Regarding `COc1ccc([C@H]2OC[C@@H]3C[C@H](Cc4ccccc4)C(=O)N32)cc1`, the composite z-score in [1] was -0.458; in [2] it was 0.7; in assay [3] it was -0.0376; in assay [4], 0.219; in assay [5], 0.423; in assay [6], -0.465. The composite z-score in [7] stood at 0.684; in assay [9], 0.277; in assay [10], 0.107. In addition, in assay [8], the z-score is 0.18 (inactive).
`CC(C)C[C@@H]1NC(=O)[C@@H]2C[C@H](C(=O)NCCCCCCN)[C@H](c3cccc(OCCO)c3)N2C1=O`: the composite z-score in assay [1] is 0.0713; in [2], -0.262; in [3] it was 0.107; in assay [4], 0.655; in [5], 0.928; in assay [6], 1.98. The composite z-score in assay [7] is 1.44; in assay [9] it was 0.819; in assay [10], -0.121. The z-score in assay [8] was 1.32 (inactive).
Consider `CC(C)(C)OC(=O)CC[C@@]1(C(=O)NCC(O)CO)N=C(c2ccc(OCCCO)cc2)O[C@@H]1c1ccccc1CN=[N+]=[N-]` (stereo not given in full), for which the composite z-score was 0.316 in assay [1]; 1.86 in assay [2]; -0.0249 in [3]; 0.426 in [4]; 1.49 in [5]; 1.01 in assay [6]. Besides, the results for the composite z-score in [7], in assay [9] and in [10] were 1.48, 0.544 and -0.0994, respectively. Besides, in assay [8], the z-score is 3.3 (inactive).
As to `COCC(=C=CC[C@H](O)c1ccc(CO)o1)CCO`, the composite z-score in [1] was -0.254; in [2], -0.0406; in assay [3] it was 0.0154; in assay [4] it was 0.553; in assay [5] it was -0.234; in [6], 1.19. The composite z-score in [7] amounted to 1.23; in assay [9] it was 0.51; in [10] it was 0.382. The z-score in assay [8] is 0.461 (inactive).
On to `CCCCCN1CC=CC23O[C@@H]4/C=C\CCC(C)OC(=O)C4[C@H]2C(=O)N(C(CO)C(C)C)[C@@H]3C1=O` (stereo not given in full), for which the composite z-score was -1.2 in assay [1]; -0.456 in assay [2]; -0.245 in assay [3]; -0.246 in [4]; -0.406 in [5]; 1.21 in [6]. For the same compound, the values for the composite z-score in [7], in assay [9] and in assay [10] were 1.38, -0.592 and -0.457, respectively. For the same compound, the z-score in assay [8] was -0.23 (inactive).
For the compound `C=CCN1C(=O)[C@]2(CCS(=O)(=O)c3ccccc3)N=C(c3ccc(OCCCO)cc3)O[C@@H]2c2ccccc21`, the composite z-score in assay [1] was -0.104; in [2], 0.264; in assay [3], 0.0109; in [4] it was 0.162; in [5], 0.84; in assay [6], 0.445. For the same compound, the composite z-score in assay [7] is 1.28; in assay [9] it was 0.454; in assay [10] it was -0.121. The z-score in assay [8] is -1.9 (inactive).
Turning to `CCN(CC)c1ccc(N2CC=CC34O[C@@H]5/C=C\CCCOC(=O)C5[C@H]3C(=O)N(C(C)CO)[C@@H]4C2=O)cc1` (stereo not given in full), the composite z-score in [1] was -0.136; in assay [2], -0.207; in assay [3], -0.175; in [4] it was -0.136; in assay [5] it was -0.0693; in assay [6] it was 1.87. Further, the composite z-score in assay [7] is 1.31; in assay [9], -0.285; in [10], -0.236. Also, the z-score in [8] was -0.768 (inactive).
Regarding `Cc1ccc(N2C(=O)c3ccccc3[C@@H](C(=O)NCCCN(C)C)[C@@H]2c2ccc(CO)cc2)nc1`, the composite z-score in [1] was 1.36; in [2], -0.538; in assay [3], 0.111; in [4], -0.533; in assay [5], -0.854; in assay [6], 1.02. In addition, the results for the composite z-score in [7], in assay [9] and in assay [10] were 1.44, 0.282 and -0.757, respectively. Further, the z-score in [8] was 0.298 (inactive).
Regarding `COc1ccc([Si](C)(C)[C@H]2[C@H](CC(=O)N3CCC[C@H]3CO)O[C@@]3(C(=O)N(Cc4ccc(N5CCOC5=O)cc4)c4ccccc43)[C@@H]2C)cc1`, the composite z-score in assay [1] is -0.591; in assay [2], 0.582; in assay [3], -0.043; in [4], 0.44; in assay [5], 1.15; in assay [6] it was 1.1. Further, the composite z-score in assay [7] is 1.21; in [9], 0.268; in [10] it was -0.0237. Also, the z-score in assay [8] was -4.09 (inactive).
As to `COc1ccc(CCNC(=O)[C@@]2(Cc3ccccc3I)c3ccccc3C(=O)N(C3CCCCC3)[C@H]2c2ccc(CO)cc2)cc1`, the composite z-score in [1] is -0.0515; in assay [2], -0.256; in assay [3] it was -0.079; in assay [4] it was -0.0337; in assay [5], 0.281; in assay [6] it was 0.56. Besides, the composite z-score was 0.897 in assay [7], 0.384 in assay [9] and -0.0645 in assay [10]. Besides, in assay [8], the z-score is -4.25 (inactive).
Regarding `CCCC=C(CCC)[C@@H](NS(=O)(=O)CC12CCC(CC1=O)C2(C)C)c1ccc(C(=O)OC)cc1` (stereo not given in full), the composite z-score is -0.126 in assay [1]; 0.645 in assay [2]; 0.291 in [3]; 0.375 in assay [4]; 0.621 in [5]; 0.128 in [6]. The values for the composite z-score in [7], in assay [9] and in assay [10] were 1.09, 0.974 and 0.274, respectively. The z-score in assay [8] is 2.86 (inactive).
Turning to `CC(=O)NCCCC[C@@H]1NC(=O)[C@@H]2C[C@H](C(=O)NCCCCCN)[C@H](c3ccc(O)cc3)N2C1=O`, the composite z-score in assay [1] is 0.95; in assay [2], 1.25; in assay [3], 0.088; in [4] it was 0.864; in assay [5], 0.702; in [6], 0.995. Moreover, the composite z-score in [7] was 1.43; in assay [9], 0.491; in [10], -0.334. Also, in assay [8], the z-score is 0.604 (inactive).
For `Cc1ccc(S[C@]2(C(=O)O)CC(=O)N(C3CCCCC3)[C@@H]2c2ccc(CO)cc2I)cc1`, the composite z-score in assay [1] is -0.0155; in [2] it was 0.165; in assay [3], -0.0986; in assay [4], 0.52; in assay [5] it was 0.762; in assay [6] it was 1.43. For the same compound, the composite z-score in assay [7] was 1.2; in assay [9] it was 1.23; in assay [10], -0.0898. Also, in [8], the z-score was -0.163 (inactive).
Turning to `CCOC(=O)C[C@H]1[C@H](OC(=O)c2ccccc2-c2ccccc2)[C@@H](NC(=O)c2ccc3ccccc3c2)c2cc(OCCCO)ccc2N1C(=O)c1ccccc1`, the composite z-score was -0.421 in [1]; 0.483 in [2]; -0.0277 in assay [3]; 1.03 in assay [4]; 0.299 in [5]; 0.12 in assay [6]. Also, the values for the composite z-score in assay [7], in assay [9] and in assay [10] were 0.965, 0.0603 and 0.0373, respectively. In assay [8], the z-score is -0.201 (inactive).
On to `C=C[C@H](C)[C@H](OC(=O)Nc1ccc(SC)cc1)c1ccc(OCCO)cc1`, for which the composite z-score in [1] was -0.0439; in [2] it was 1.18; in [3], -0.1; in assay [4] it was 0.406; in assay [5] it was -0.34; in assay [6] it was 0.745. Moreover, the composite z-score was 1.15 in [7], 0.0319 in assay [9] and 0.0972 in assay [10]. Besides, the z-score in assay [8] is 4.38 (inactive).
For `COC(=O)C/C=C/C[C@]1(O)C(=O)N(C)c2ccccc21`, the composite z-score is -0.408 in assay [1]; 0.598 in [2]; -0.148 in assay [3]; -0.294 in [4]; 0.223 in assay [5]; -0.419 in assay [6]. The composite z-score in assay [7] was 0.797; in assay [9], 0.164; in [10], -0.0708. For the same compound, in [8], the z-score was -1.59 (inactive).
Turning to `CCOC(=O)C[C@H]1[C@H](OC(=O)c2ccc(C(=O)c3ccccc3)cc2)[C@@H](NC(=O)C2CCCCC2)c2cc(OCCCO)ccc2N1C(=O)c1ccc2ccccc2n1`, the composite z-score was -0.244 in assay [1]; 0.213 in [2]; -0.0885 in assay [3]; 0.735 in assay [4]; 1.03 in [5]; 0.532 in assay [6]. The values for the composite z-score in [7], in assay [9] and in assay [10] were 0.722, 0.842 and 0.382, respectively. The z-score in assay [8] is 0.0852 (inactive).
For `NCCCCCNC(=O)[C@@H]1C[C@@H]2C(=O)N[C@@H](CCCCN)C(=O)N2[C@@H]1c1ccc(O)cc1`, the composite z-score in assay [1] is 0.266; in [2] it was 0.726; in [3] it was -0.0213; in [4], 0.491; in [5] it was 1.39; in [6] it was 2.02. In addition, the figures for the composite z-score in [7], in [9] and in [10] were 1.29, 0.865 and 0.23, respectively. The z-score in assay [8] was 1.08 (inactive).
`C=CCNC(=O)[C@H]1[C@@H]2C(=O)O[C@@H](c3ccccc3)[C@@H](c3ccccc3)N2[C@@H](c2ccccc2OCCO)[C@]12C(=O)N(C(=O)OCCOC)c1ccc(C#CC3(O)CCCCCC3)cc12`: the composite z-score in [1] was -0.192; in [2], 0.281; in [3], 0.0376; in [4], 0.434; in assay [5], 0.776; in assay [6], 1.04. Also, the composite z-score turned out to be 1.2 in assay [7], 0.339 in assay [9] and 0.0176 in assay [10]. Further, the z-score in assay [8] is -2.54 (inactive).
Regarding `CCCC=C(CCC)[C@@H](NC(=O)C(C)(C)C)c1ccc(C(=O)OC)cc1`, the composite z-score in assay [1] was 0.488; in assay [2], -0.495; in assay [3], 0.202; in assay [4], 0.0431; in [5] it was 1.45; in [6] it was 0.992. For the same compound, the composite z-score was 0.883 in [7], 1.26 in assay [9] and -0.115 in assay [10]. In assay [8], the z-score is -4.15 (inactive).
